Consider 64 molecules from PubChem BioAssay AID2501 (Southern Research Specialized Biocontainment Screening …, 2010).

Screen size: about 2,200 compounds; about 1,200 (55%) were called active. Cut-off not given; nearly all actives show IC50 up to about 92 µM. So high a share suggests a set chosen from earlier hits. The list shows a part of the results.

The nature of this test: counter assay for TAg ATPase ADP read-out – biochemical, ADP-Hunter, fluorescence, counter-screen (AID 2501).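 Further: purified T antigen ATPase.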 Particulars: series mostly up to 100 µM. Background: Counterscreens check selectivity or assay interference.
The term IC50 denotes the midpoint of a concentration-inhibition curve. Regarding `O=C(CC(=O)N/N=C/c1ccc(O)cc1)N/N=C/c1ccc(O)cc1`, the IC50 is 1.98 µM (active).

Take `COCCCn1c(=O)c2ccccc2n2c(=S)[nH]nc12`: the IC50 is 8.77 µM (active).

On to `CSC1=NSC2=NC(=O)/C(=C\c3coc4ccccc4c3=O)C(=N)N12`, for which the IC50 result is “inactive”.

As to `Cc1cc(C)c2c(=O)n(CC(=O)Nc3cccc(Cl)c3C)sc2n1`, the IC50 result was “inactive”.

As to `CCOc1c(Br)cc(CNc2ccc(N3CCOCC3)cc2)cc1OC`, the IC50 was 6.04 µM (active).

For `O=C(NC(=S)Nc1cccc(S(=O)(=O)NC2=NCCC2)c1)c1cc(-c2ccco2)nc2ccccc12`, the IC50 result is “inactive”.

With `COC/C=C/C1=CC2=CC(=O)C(C)(OC(=O)CCC(=O)OC)C(=O)C2=CO1` (centres undefined), the IC50 entry is “inactive”.

As to `COc1cc(OC)c(-c2c3cc(O)c(=O)cc-3oc3cc(O)c(O)cc23)cc1OC`, the IC50 is 7.14 µM (active).

For the molecule `O=C1NC(=O)C(c2ccccc2[N+](=O)[O-])=C1Nc1ccc(O)c(Cl)c1`, the IC50 was 11.8 µM (active).

`COc1cc(/C=C2\SC(=S)N(C(C(=O)O)c3ccccc3)C2=O)ccc1O` (centres undefined): the IC50 is 7.98 µM (active).

Turning to `Cc1ccc(S(=O)(=O)N2CCOCC2)cc1NC(=O)CN1CCN(c2ccc(O)cc2)CC1`, the half-inhibitory concentration (IC50) is 5.44 µM (active).

Take `O=C(O)c1cccc(S(=O)(=O)Nc2ccc3oc(=O)sc3c2)c1`: the IC50 entry is “inactive”.

For `C=CCN(c1ccc(C(=O)Nc2cccc([N+](=O)[O-])c2)cc1)S(C)(=O)=O`, the IC50 result was “inactive”.

Take `O=C(NC(=S)Nc1ccc(O)cc1)c1ccccc1Cl`: the IC50 is 2.31 µM (active).

As to `O=C(C[n+]1ccccc1)N/N=C/c1ccc(O)cc1`, the IC50 was 3.04 µM (active).

For `Oc1ccc(Nc2nc(Cl)nc(NCc3ccco3)n2)cc1`, the IC50 is 6.71 µM (active).

As to `CCOc1cc(/C=C2\C(=O)NN(c3ccccc3)C2=O)cc([N+](=O)[O-])c1O`, the IC50 was 6.78 µM (active).

`CCOc1ccc(N2Nc3n[nH]c(N)c3N2)cc1`: the IC50 was 5.65 µM (active).

Consider `CCn1cnc2cc(NCc3cccc(OC)c3O)ccc21`, for which the IC50 is 3.71 µM (active).

For the molecule `C=CCSC1=NC(=O)/C(=C/c2cccs2)S1`, the IC50 result is “inactive”.

Consider `O=C(O)c1ccc(-c2ccc(O)c(F)c2)cc1`, for which the IC50 is 7.49 µM (active).

In the case of `Cc1ccc(-c2ccc(/C=C3\C(=O)ON=C3c3ccccc3)o2)c([N+](=O)[O-])c1`, the IC50 entry is “inactive”.

`COCCCN(Cc1ccco1)C(=O)Cn1ncc2c(=O)oc3ccc(C)cc3c21`: the IC50 entry was “inactive”.

In the case of `CCc1c(C(=O)c2ccc(Cl)cc2)oc2c(C)c3oc(=O)cc(C)c3cc12`, the IC50 entry is “inactive”.

In the case of `COc1cc(/C=C(\C#N)C(=O)N2CCc3ccccc32)ccc1O`, the IC50 was 2.3 µM (active).

For the molecule `CN1CCC(=C(c2ccccc2)c2ccc(Br)cc2)CC1`, the IC50 result is “inactive”.

For the molecule `CC(=O)Nc1ccc(S(=O)(=O)N2CCN(Cc3ccccc3[N+](=O)[O-])CC2)cc1`, the IC50 entry was “inactive”.

Take `Cc1cc(NC(=O)CN2CCN(c3ccc(O)cc3)CC2)no1`: the IC50 was 4.08 µM (active).

In the case of `CCOc1cc(/C=C2\N=C3CCCCCN3C2=O)ccc1O`, the IC50 is 5.66 µM (active).

As for `Cc1ccc(S(=O)(=O)/N=C(/Sc2ccccc2C(=O)O)c2ccccc2)cc1`, the IC50 result was “inactive”.

Take `CN(C)c1ccc(N2C(=O)CC(Nc3ccc(N4CCOCC4)cc3)C2=O)cc1` (centres undefined): the IC50 is 4 µM (active).

Consider `CCOC(=O)c1[nH]c2ccccc2c1NC(=S)Nc1cccc(C)c1C`, for which the IC50 is 29 µM (active).

Regarding `Oc1ccc(Nc2nc(NCC3CCCO3)c3ccccc3n2)cc1` (centres undefined), the IC50 is 5.81 µM (active).

`c1nc2sc3c(c2c2nnnn12)CCC3`: the IC50 result is “inactive”.

For `S=c1nc[nH]c2nc[nH]c12`, the IC50 result was “inactive”.

With `COc1cccc(/C=N/N2CCN(c3ccncc3S(=O)(=O)N3CCCCC3)CC2)c1`, the IC50 result is “inactive”.

Regarding `Cc1cccc(-c2ncc(CN3CCCC(CO)(Cc4ccccc4C)C3)cn2)c1` (centres undefined), the IC50 result was “inactive”.

`CCOc1ccc2ccccc2c1C(=O)N[C@@H]1C(=O)N2[C@@H]1SC(C)(C)[C@@H]2C(=O)O`: the IC50 entry was “inactive”.

As to `N=C1/C(=C\c2coc3ccc(O)cc3c2=O)C(=O)N=C2SC=CN12`, the IC50 was 84.9 µM (active).

Consider `COc1cc(/C=N/NC(=O)c2nc(C)cc(C)n2)ccc1O`, for which the IC50 was 2.74 µM (active).

Consider `COc1ccc(N2CCN(C(CNC(=O)C3CCCCC3)c3cccnc3)CC2)cc1` (centres undefined), for which the IC50 was 9.65 µM (active).

Consider `CC(C)CC(NC(=O)C1CCC(=O)N1C(=O)OCc1ccccc1)C(=O)NC(Cc1ccccc1)C(N)=O` (centres undefined), for which the IC50 result is “inactive”.

As for `O=C(CCc1ccc(O)c(O)c1)NNC(=S)Nc1ccc(Br)cc1Cl`, the 50% inhibitory concentration (IC50) is 19.5 µM (active).

Regarding `Fc1cccc(Cl)c1Cn1nnc(-c2ccc(N3CCOCC3)cc2)n1`, the IC50 entry was “inactive”.

Regarding `c1coc(-c2nc(-c3ccco3)c(-c3ccco3)nc2-c2ccco2)c1`, the IC50 entry was “inactive”.

For `NC(=O)c1sc2nnc(-c3ccccc3)c(-c3ccccc3)c2c1N`, the IC50 entry was “inactive”.

For `Cc1cccc(C(=O)Nc2ccc(O)cc2)c1`, the IC50 is 4.37 µM (active).

For the molecule `CC(/C=N/n1c(-c2n[nH]c3c2CCC3)n[nH]c1=S)=C\c1ccco1`, the IC50 was 49 µM (active).

As to `O=C(Nc1nc(-c2ccco2)c(-c2ccco2)s1)c1cnccn1`, the IC50 entry was “inactive”.

`CCN(CC)c1ccc(NC(=O)c2cccnc2)cc1`: the IC50 is 8.35 µM (active).

Regarding `C=CCSc1nc(N)c(NC(=O)c2ccco2)c(=O)[nH]1`, the IC50 entry was “inactive”.

As for `CCN(CC)c1ccc(NC(=O)COC(=O)c2ccc3ccccc3n2)cc1`, the IC50 was 2.2 µM (active).

For the molecule `NNC(=O)c1sc2nc(N3CCOCC3)c3c(c2c1N)CCCC3`, the IC50 was 36.6 µM (active).

For `O=C(O)c1ccc(-n2nc(-c3ccccc3)c3ccccc3c2=O)cc1`, the IC50 entry was “inactive”.

On to `O=c1c(-c2ccc(O)cc2)coc2cc(OC3OC(CO)C(O)C(O)C3O)ccc12` (centres undefined), for which the IC50 is 12.9 µM (active).

With `CN(C)c1ccc(N2CC(C)(C)C2=O)cc1`, the IC50 is 3.63 µM (active).

For the molecule `Cc1ccc(NC(=S)NCC2CCN(C(C)c3ccccc3)C2)cc1C` (centres undefined), the IC50 result was “inactive”.

For the molecule `Cc1cccc(N=Nc2c(C)[nH]n(-c3ccccc3)c2=O)c1`, the IC50 result is “inactive”.

As to `Cc1ccc(S(=O)(=O)n2nc(OC(=O)c3ccccc3C)cc2N)cc1`, the IC50 entry was “inactive”.

For `COc1cccc2c(N/N=C/c3ccc(O)c(O)c3)cc(C)nc12`, the IC50 was 10.2 µM (active).

As for `C/C=C/C=C/C(=O)Nc1cccc(C2=NOC3(C2)C[C@H](C(N)=O)N(C(=O)CC(c2ccccc2)c2ccccc2)C3)c1` (some centres undefined), the IC50 entry was “inactive”.

As to `O=C(N/N=C/c1ccc(O)c(O)c1)N/N=C/c1ccc(O)c(O)c1`, the IC50 is 1.85 µM (active).

For `CCN(CC)c1ccc(C(=O)n2cnc3ccccc32)cc1`, the IC50 result was “inactive”.

`O=C1OC(c2ccc(Cl)cc2)=N/C1=C\C=C\c1ccco1`: the IC50 result was “inactive”.
